Compounds without any hit were thinned out: in the full panel of roughly 79,000, 15% have a hit. Cut-off read from the data, not from the text of the source: active = growth inhibition above about 70%; inactive = the rest.
Legend:
[1] = NCI Yeast Anticancer Drug Screen. Data for the rad50 strain (AID 155);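 note: 0% = growth of vehicle-only cultures of the same strain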; settings: S. cerevisiae rad50 strain growth inhibition; at 50.0 µM; stronger effect = higher value
Summary of the method: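 Yeast carrying a defined DNA repair defect were exposed to test compounds, and growth was compared with vehicle-treated controls to give percent inhibition.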

[2] = NCI Yeast Anticancer Drug Screen. Data for the mec2-1 strain (AID 157); settings: S. cerevisiae mec2-1 strain, at 50.0 µM, stronger effect = higher value
Summary of the method: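 Mutant yeast (mec2-1) grown with compound; growth inhibition relative to vehicle control reported.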

[3] = NCI Yeast Anticancer Drug Screen. Data for the sgs1 mgt1 strain (AID 161);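 note: 0% = growth of cultures given vehicle only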; settings: S. cerevisiae sgs1 mgt1 strain, at 50.0 µM, stronger effect = higher value
Summary of the method: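 Growth of a repair-deficient yeast mutant was monitored after compound treatment and expressed as inhibition relative to vehicle-treated cultures.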

[4] = NCI Yeast Anticancer Drug Screen. Data for the cln2 rad14 strain (AID 165);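 note: 0% = growth equal to vehicle treated cultures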; settings: S. cerevisiae cln2 rad14 strain, at 50.0 µM, stronger effect = higher value
Summary of the method: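 Readout is yeast growth inhibition versus vehicle-treated controls, using a strain with cln2 and rad14 alterations exposed to compound.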

[5] = NCI Yeast Anticancer Drug Screen. Data for the bub3 strain (AID 167); settings: S. cerevisiae bub3 mutant strain, at 50.0 µM, stronger effect = higher value
Summary of the method: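 Compounds were applied to a genetically altered yeast strain carrying a cell-cycle control defect. Growth inhibition was scored against vehicle-treated controls.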

[6] = NCI Yeast Anticancer Drug Screen. Data for the mlh1 rad18 strain (AID 175); settings: S. cerevisiae mlh1 rad18 strain growth inhibition; at 50.0 µM; stronger effect = higher value
Summary of the method: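 Genetically defined yeast (DNA repair-deficient) exposed to compounds; growth inhibition determined relative to vehicle.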

Measured: growth inhibition

COCC(C)(CO)CC(C)CO (centres undefined)
inactive: [1] -13% | [2] -25.8% | [3] -0.15% | [4] -42% | [5] -7.1% | [6] -1.4%

Nc1nc(N)c(-c2ccccc2)c(CCC(=O)Nc2ccc(Cl)cc2)n1
inactive: [1] -34.8% | [2] 3.95% | [3] -3.35% | [4] -27.9% | [5] -21.5% | [6] 7.8%

Cn1cnc([N+](=O)[O-])c1Sc1nnc(C(F)(F)F)n1C
inactive: [1] -7.6% | [2] -6.95% | [3] -9.65% | [4] 7.5% | [5] 3.6% | [6] -6.95%

N#CCCN(CCC#N)C(Cc1cn(CCC#N)cn1)C(=O)O (centres undefined)
inactive: [1] -8.5% | [2] 6.35% | [3] 4.95% | [4] -13.2% | [5] 5.35% | [6] 10.8%

O=C1OC(c2ccc(O)c(-c3ccccc3)c2)(c2ccc(O)c(-c3ccccc3)c2)c2c(Cl)c(Cl)c(Cl)c(Cl)c21
inactive: [1] -16.4% | [2] -18.4% | [3] 19.1% | [4] -18.6% | [5] -33.1% | [6] 1.45%

Cc1ccc(-c2nnc(NC(=O)Nc3ccc(Cl)cc3)o2)cc1
inactive: [1] 3.15% | [2] -1.45% | [3] 4.3% | [4] -60.6% | [5] -13.5% | [6] 21.8%

CC1=NNC(c2ccco2)C1 (centres undefined)
inactive: [1] 10.2% | [2] 5.6% | [3] 12.8% | [4] 18.1% | [5] 11.9% | [6] 5.7%

O=C1OC(c2ccc(Cl)cc2)=N/C1=C\c1ccc(Cl)c(Cl)c1
inactive: [1] 35.7% | [2] 19.1% | [3] 59.4% | [4] 19.2% | [5] 38.5% | [6] 31.7%

CN(C)Cc1cc(Cl)c(O)c(CN(C)C)c1
inactive: [1] -17.6% | [2] -43.5% | [3] -38.4% | [4] 23.7% | [5] -30.6% | [6] 15.1%

COc1ccc(N(C)CN(C)c2nc(N(C)C)nc(N(C)C)n2)cc1
inactive: [1] -67.8% | [2] -30.8% | [3] -43% | [4] -45.4% | [5] -60.8% | [6] -62.9%

CCc1ccc(OC(C)=O)cc1
inactive: [1] 12.5% | [2] 10.6% | [3] -13.2% | [4] -21.7% | [5] 6.6% | [6] 15.6%

N#Cc1c(F)cccc1N1CCSCC1
inactive: [1] 3.5% | [2] -17.8% | [3] 14.3% | [4] 25.4% | [5] 11.5% | [6] -0.55%

CC(=O)NNC(=O)c1ccc(Br)cc1
inactive: [1] 1.3% | [2] -16.4% | [3] 0.5% | [4] -3.2% | [5] 21.6% | [6] -1.05%

O=C(NCCSC(=O)Nc1ccccc1)Nc1ccccc1
inactive: [1] 0% | [2] 14.8% | [3] 5.25% | [4] -10% | [5] 29.1% | [6] 8.55%

CCCCc1c2c([n+]([O-])c3c1CCCC3)CCCC2
inactive: [1] 29.4% | [2] 30.3% | [3] 54.1% | [4] -11.2% | [5] 17.2% | [6] 20.1%

S=C=NC12CC3CC(CC(C3)C1)C2
inactive: [1] -2% | [2] 0.6% | [3] 0.65% | [4] 15.1% | [5] -4.05% | [6] -15.5%

Clc1ccc2noc(-c3ccccc3)c2c1
inactive: [1] 22.6% | [2] 3.05% | [3] 4% | [4] 0.85% | [5] 0.7% | [6] 23.6%

N#Cc1ccccc1C(Cl)(Cl)c1cnccn1
inactive: [1] 9.9% | [2] -6.85% | [3] -10.7% | [4] 29.9% | [5] -0.4% | [6] 20.1%

O=S(=O)(O)C(O)C(c1ccccc1)c1ccccc1 (centres undefined)
inactive: [1] -16.1% | [2] -15.8% | [3] -15.6% | [4] -15.8% | [5] -7.2% | [6] -31.9%

COc1cc(C=NCc2ccccc2)cc(OC)c1O
inactive: [1] -1.05% | [2] 19.2% | [3] 4.7% | [4] -14.6% | [5] 19.8% | [6] 8.9%

Nc1ccc(CC(=O)O)cc1S(=O)(=O)O
inactive: [1] 25.8% | [2] -18.4% | [3] 4% | [4] 9.1% | [5] 4.25% | [6] 26.6%

CCC(O)(Cc1ccc(OC)cc1)c1ccc(OC)cc1 (centres undefined)
inactive: [1] -33.1% | [2] -24.4% | [3] 14.8% | [4] 1.4% | [5] 11.7% | [6] -11.8%

Cc1nc2nncn2c(=O)[nH]1
inactive: [1] 9.35% | [2] -0.4% | [3] 31.8% | [4] 15.4% | [5] 6.1% | [6] 17.9%

COc1ccc(C(=O)c2cc(OC)c(OC)c(OC)c2)cc1OC
inactive: [1] -21.9% | [2] -27.2% | [3] -13.8% | [4] 0.3% | [5] 7.45% | [6] -10.4%

COc1ccccc1C(=O)N/N=C\c1c[nH]c2ccccc12
inactive: [1] -3.35% | [2] 2.05% | [3] -4.85% | [4] -6.25% | [5] -5.15% | [6] -8.3%

Oc1ccc(C=Nc2ccccc2)c(O)c1O
inactive: [1] -12.7% | [2] -24.4% | [3] -4.9% | [4] -7.25% | [5] -9.7% | [6] 6.2%

O=C(CNC(=O)C(CCC(=O)OCc1ccccc1)NC(=O)OCc1ccccc1)NCC(=O)Oc1ccc([N+](=O)[O-])cc1 (centres undefined)
inactive: [1] 25.1% | [2] 13.6% | [3] 10.3% | [4] 9.3% | [5] 4% | [6] 18.1%

O=c1nc(N2CCCCCCC2)ccn1C1OC(CO)C(O)C1O (centres undefined)
inactive: [1] 4.85% | [2] 14.6% | [3] 8.95% | [4] 6.75% | [5] 6.85% | [6] 8.5%

NC(=S)N=Nc1c(O)[nH]c2ccccc12
inactive: [1] 12.8% | [2] -9.8% | [3] -5.9% | [4] 4.85% | [5] 9.95% | [6] 6.55%

COC(=O)c1nnn(-c2c(C)cccc2C(C)C)c1C(=O)c1ccccc1
inactive: [1] 6% | [2] -2.45% | [3] -2.15% | [4] -7.6% | [5] -23.8% | [6] 24.1%

O/N=C1\c2ccccc2-c2cccc(I)c21
inactive: [1] 23.4% | [2] -5.25% | [3] 7.8% | [4] 1.5% | [5] 1.1% | [6] 5.5%

COc1cccc(-n2cnc3c(SC)ncnc32)c1
inactive: [1] 8.8% | [2] 3.9% | [3] 4.75% | [4] -27.9% | [5] 19.1% | [6] 1.6%

c1ccc2cc3c(cc2c1)[nH]c1ccccc13
inactive: [1] -10.7% | [2] -26.4% | [3] -0.85% | [4] -3.1% | [5] -25.4% | [6] 14.8%

CSC(=S)N/N=C(\c1ccccc1)c1ccccn1
inactive: [1] 0.3% | [2] 13.2% | [3] 0.85% | [4] 10.4% | [5] 21.2% | [6] 5.75%

C[n+]1ccn(S(=O)(=O)[O-])c1
inactive: [1] 1.9% | [2] 4.2% | [3] -4.35% | [4] 0.55% | [5] -19.6% | [6] -8.05%

Cc1ccc(-n2c(=S)n(-c3ccccc3C)c3nc4ccccc4nc2/c3=N\Nc2ccccc2)cc1
inactive: [1] -6.85% | [2] 3.5% | [3] -14.8% | [4] -16.1% | [5] 1.3% | [6] -22.1%

C1CCCNCCNCCNCC1
inactive: [1] -4.4% | [2] -17.1% | [3] -18.9% | [4] 16.1% | [5] -20.8% | [6] 19.1%

Cc1cc2ccccc2n1S(=O)(=O)c1ccccc1
inactive: [1] 54% | [2] 45.4% | [3] 18.4% | [4] 35% | [5] 61% | [6] 66.3%

CCOC(=O)NC(Nc1ccc(F)c(F)c1)(C(=O)OCC)C(F)(F)F (centres undefined)
inactive: [1] 5.4% | [2] -1.3% | [3] -9.1% | [4] 15.4% | [5] 9.75% | [6] 39.5%
